697 NFkB inh: inhibitors of PMA/ionomycin-induced NF-kB reporter, 697 cells, primary screen, B-cell NF-kB inhibitor project, cell-based, luminescence, uHTS; 0.33% of 330,000 active; inhibition, % at 4 µM; AID 435022, 2010; 697 B-cell NF-kB luciferase reporter, 16 h; in the data active = inhibition above about 35%
Jurkat NFkB inh: inhibitors of induced NF-kB luciferase reporter, primary screen, TCR NF-kB activation inhibitor project, cell-based, luminescence, uHTS; Jurkat, PMA/ionomycin-induced NF-kB luciferase reporter; inhibition, % at 4 µM; 0.53% of 330,000 active; AID 435003, 2010; in the data active = inhibition above about 50%
Mdm2-MdmX inh: inhibitors of human Mdm2-MdmX association, primary screen, cell-based, luminescence, split luciferase, SaOS-2, uHTS | Protein Mdm4 (Homo sapiens) + E3 ubiquitin-protein ligase Mdm2 (Homo sapiens), … | SaOS-2 split-luciferase Mdm2/MdmX complementation | inhibition, % at 8 µM | 3% of 330,000 active | AID 485346, 2010;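 active = inhibition of at least 50% at 8 µM in the primary screen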
Shn3 inh set2: reduction of Shn3 3'UTR firefly luciferase signal, primary screen, Schnurri-3 inhibitor project, cell-based, Clone20 osteoblasts, set 2; Clone20 osteoblast Shn3 3'UTR firefly luciferase, 24 h; inhibition, % at 12.5 µM; 0.52% of 360,000 active; AID 588674, 2011;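 active = mean inhibition of at least 75% with every replicate also reaching 75%; inconclusive = mean inhibition at least 75% but some replicate below; inactive = mean inhibition below 75%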;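 note: 0% = median of neutral control wells and 100% = pilot-screen positive control compound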
Gli-Sufu antag: Gli-Sufu pathway antagonists, primary screen, luciferase luminescence, Sufu-KO-LIGHT cells, uHTS | Sufu-KO-LIGHT fibroblasts, Gli luciferase reporter luminescence | inhibition, % at 5 µM | 0.74% of 340,000 active | AID 588413, 2011;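 active = inhibition above about 55%, limit read from the data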;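 note: 0% = DMSO-treated cells and 100% = wells with medium but no cells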
Mdm2 MdmX conf: Mdm2-MdmX complex disruptors, retested hits, confirmation, luminescence, single concentration. shares compounds with Mdm2-MdmX inh. Mdm2-MdmX binding, luminescent assay. inhibition, % at 8 µM. 55% of 10,000 active. AID 489028, 2010; in the data active = inhibition above about 40%
FLuc counter: full-length luciferase signal inhibition, confirmation, counter-screen for Mdm2/MdmX interaction inhibitor project, cell-based, single concentration, SaOS-2; shares compounds with Mdm2-MdmX inh; inhibition, % at 8 µM; 77% of 6,200 active; SaOS-2 full-length luciferase counterscreen, luminescence;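 active = mean inhibition at 8 µM reaching about 37%, which flags the compound as non-specific, limit read from the data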;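 note: p53-null SaOS-2 cells with luciferase driven by a doxycycline-inducible promoter; compound on cells about two nights before reading with doxycycline added after day one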
Starred values were filed as active, the others as inactive; ? = inconclusive; . = no result given. Only some compounds are listed: those with a hit (about 3.8% of all), similar ones and a draw of the others.

SMILES	697 NFkB inh	Jurkat NFkB inh	Mdm2-MdmX inh	Shn3 inh set2	Gli-Sufu antag	Mdm2 MdmX conf	others
Cn1nc(-c2ccc(N3CCN(CCO)CC3)c([N+](=O)[O-])c2)c2ccccc2c1=O	6	-6	45	6	-7	.
CC(C)(C)C(=O)O/N=C(\N)Cc1ccc(-c2csnn2)cc1	-34	3	77*	14	-2	18
COc1ccccc1NC(=S)N(Cc1cccnc1)Cc1ccccc1Cl	0	2	9	-17	4	.
COc1ccc(Oc2c(Cl)cnn(-c3ccc(Cl)c(Cl)c3)c2=O)cc1	6	5	85*	19	1	-6
Cc1ccccc1NC(=O)Nc1nnc(Cc2ccc([N+](=O)[O-])cc2)s1	3	-7	67*	16	-7	10
COc1ccc(C(=O)OCC(=O)Nc2ccc([N+](=O)[O-])cc2OC)c(O)c1	12	-8	84*	2	12	8
CC[n+]1c(/C=C(\C)SC)sc2ccccc21	17	3	36	-15	4	.
COc1cccc(N2CCN(C(=O)c3ccc4ccccc4c3)CC2)c1	-19	-24	20	-12	-4	.
CCN(CC(=O)Nc1ccc(OC)cc1)C(=O)c1cc(-c2cccs2)nn1-c1ccccc1	33	13	60*	17	4	55*	FLuc counter=90*
CC(=O)N/C(=N\c1nc(C)cc(C)n1)Nc1ccc2ccccc2c1	-62	22	74*	7	17	72*	FLuc counter=62*
O=C1OC(c2ccc(F)cc2)=C/C1=C\c1ccc([N+](=O)[O-])o1	-7	-8	74*	.	.	26
Cc1ccc2c(c1)N(C(=O)CCC(=O)NCc1cccnc1)CC(C)O2 (stereo not given)	-3	5	10	6	5	.
CC(C)n1nc(C(=O)NNC(=O)c2ccc(OC(F)F)cc2)c2ccccc2c1=O	19	-3	-3	10	2	.
O=C(NCC(=O)N1CCN(S(=O)(=O)c2ccccc2C(F)(F)F)CC1)c1sc2ccccc2c1Cl	0	6	57*	13	2	33
CCn1c2ccccc2c2cc(/C=N/n3c(C)nnc3C)ccc21	0	9	60*	2	4	-7
Cc1cc(C(=O)Nc2cccc(C(=O)O)c2)c(C)o1	-17	-12	1	-16	-11	.
O=C(Nc1ccccc1)Nc1nnc(CSCc2ccccc2Cl)s1	-3	-1	85*	5	-7	47*	FLuc counter=66*
Cc1nnc2ccc(-c3ccc(NC(=O)c4ccco4)cc3)nn12	8	-1	20	4	13	.
Cc1cccc(C(=O)NC(C(=O)Nc2nc(-c3ccccn3)cs2)C(C)C)c1 (stereo not given)	-4	9	74*	47	16	57*	FLuc counter=31
CCCS(=O)(=O)c1c(S(=O)(=O)CCC)c2c(C)cccn2c1C(N)=O	0	12	-8	5	1	.
Cc1nc(NCc2ccc3c(c2)OCO3)c2nnn(Cc3ccccc3)c2n1	1	1	77*	-3	-1	38	FLuc counter=67*
O=c1c2ccccc2[nH]c(=S)n1CCN1CCCCC1	-5	-6	17	8	10	.
COc1cc(/C=C/C(=O)OCC(=O)Nc2cc(S(=O)(=O)N3CCCC3)ccc2Cl)cc(OC)c1OC	-3	2	8	6	-3	.

Assay outcomes from PubChem.
